According to PubChem BioAssay:
Inconclusive results are not listed. Active and inactive are the calls of the source. Rule as the data show it, unless noted: active = inhibition above about 80%; inactive = the rest.

Key:
[1] = compounds altering viability of human ES cells (AID 493140; call rule not given here;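 also: cells exposed to compounds for four days before counting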); conditions: human embryonic stem cell survival screen; stronger effect = higher value
[2] = viability loss in pontine glioma line – cell-based, SU-DIPG-XXV, MIPE5.0, CellTiter-Glo, qHTS, dose response (AID 1347065; cut-off not given, nearly all actives have AC50 up to about 26 µM;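 also: cells exposed to compound for 48 hours before ATP readout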); conditions: CellTiter-Glo ATP luminescence
[3] = growth inhibition of DIPG cells – cell-based, MIPE4.0 library, CellTiter-Glo luminescence, qHTS (AID 1347066; cut-off not given, nearly all actives have AC50 up to about 30 µM;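 also: cells exposed to compound for 48 hours before readout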); conditions: SU-DIPG-VI viability, CellTiter-Glo ATP luminescence
[4] = growth inhibition of DIPG cells – cell-based, MIPE5.0 library, qHTS (AID 1347068; cut-off not given, nearly all actives have IC50 up to about 30 µM); conditions: SU-DIPG-XXV viability
[5] = viability loss in pontine glioma line – cell-based, SU-DIPG-XIII, MIPE4.0, CellTiter-Glo, qHTS, dose response (AID 1347061; cut-off not given, nearly all actives have AC50 up to about 37 µM;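 also: cells exposed to compound for 48 hours before readout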); conditions: CellTiter-Glo ATP luminescence
[6] = JHH-DIPG-1 glioma cell viability, MIPE5.0 library, CellTiter-Glo luminescence, qHTS (AID 1347067; cut-off not given, nearly all actives have AC50 up to about 26 µM;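 also: cells exposed to compound for 48 hours before readout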); conditions: JHH-DIPG-1 glioma viability, CellTiter-Glo ATP luminescence
[7] = viability loss in pontine glioma line – cell-based, SU-DIPG-XIII, MIPE5.0, CellTiter-Glo, qHTS, dose response (AID 1347064; cut-off not given, nearly all actives have AC50 up to about 23 µM); conditions: CellTiter-Glo ATP luminescence
[8] = target: Mitogen-activated protein kinase 7 (Homo sapiens) (UniProt Q13164); test: Gal4-ERK5 driven luciferase induction – cell-based, HTS, primary screen (AID 1508626;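 active = luciferase signal above three times the same-plate solvent-only control wells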;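 also: luciferase driven by Gal4-ERK5 fusion binding five Gal4 sites before minimal TATA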); conditions: HeLa Gal4-ERK5 transactivation, 18 h, at 5 µM, stronger effect = higher value
[9] = growth inhibition, single agent or in combination, cell-based, chromothripsis tumors, cisplatin or BGB combos (AID 1671449); conditions: LFS_MB_P medulloblastoma cells;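 also: cells exposed for 96 hours; 0% = vehicle DMSO and 100% = killing by high DMSO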
[10] = growth inhibition, single agent and combos, cell-based, chromothripsis tumors, cisplatin or BGB combos (AID 1671450); conditions: HDN33 neuroblastoma cells, stronger effect = higher value;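 also: cells exposed to compound for four days; 0% = vehicle DMSO and 100% = cell killing by high DMSO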
[11] = growth inhibition, single agents and combos, LFS_MB_1R, cell-based, cisplatin or BGB combos, synergistic combos for chromothripsis tumors (AID 1671452); conditions: LFS_MB_1R medulloblastoma cells, stronger effect = higher value;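 also: cells exposed for 96 hours before readout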
[12] = growth inhibition, single agents and combos, HTB85, cell-based, BGB or cisplatin IC20 combos, synergistic combos for chromothripsis tumors (AID 1671453); conditions: HTB85 osteosarcoma cells, drug combinations, stronger effect = higher value;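 also: cells exposed for 96 hours before readout; 0% = vehicle DMSO and 100% = high DMSO killing control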
[13] = growth inhibition, single agents and combos, CRL2098, cell-based, BGB or cisplatin IC20 combos, synergistic combos for chromothripsis tumors (AID 1671454); conditions: CRL2098 osteosarcoma cells, drug combinations, stronger effect = higher value;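 also: cells exposed for 96 h before readout; 0% = vehicle DMSO and 100% = killing by high DMSO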
[14] = growth inhibition, single agents and combos, HD-MB03, cell-based, BGB or cisplatin IC20 combos, synergistic combos for chromothripsis tumors (AID 1671455; in the data active = inhibition above about 83%;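 also: 0% = vehicle DMSO and 100% = high DMSO as cytotoxic control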); conditions: HD-MB03 medulloblastoma cells, stronger effect = higher value
[15] = growth inhibition, MDA-MB-436, cell-based, BGB or cisplatin combos, synergistic combos for chromothripsis tumors (AID 1671458; call rule not given here;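 also: cells exposed for 96 hours; 0% = vehicle DMSO and 100% = killing by high DMSO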); conditions: MDA-MB-436 breast carcinoma growth inhibition, drug combinations, stronger effect = higher value
[16] = BT084 cell growth, single and combined drugs, ICGC_MB145, cisplatin and BGB IC40 combos (AID 1671461); conditions: BT084 medulloblastoma cells, drug combinations, stronger effect = higher value;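 also: cells exposed to drugs for 96 hours; 0% = vehicle DMSO and 100% = high DMSO full killing control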
[17] = RCMB18 cell growth, single agent and combined, cisplatin and BGB IC40 combos (AID 1671462); conditions: RCMB18 medulloblastoma cells, stronger effect = higher value;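 also: cells exposed to compound for four days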
[18] = CRL1545 cell growth, single agent and combined, cisplatin and BGB IC20 combos (AID 1671464); conditions: CRL1545 osteosarcoma cells, stronger effect = higher value;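 also: cells exposed to compound for 96 hours before readout; 0% = vehicle DMSO and 100% = high DMSO killing control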
[19] = measured here: combination with BGB IC40, at 0.05 µM
[20] = measured here: with BGB IC20 combination, at 0.5 µM
[21] = measured here: with cisplatin IC20 combination, at 0.5 µM
[22] = measured here: combination with cisplatin, at 0.5 µM

Sequence of Mitogen-activated protein kinase 7 (Homo sapiens) (Q13164 whole entry, looked up, the tested form may be a part): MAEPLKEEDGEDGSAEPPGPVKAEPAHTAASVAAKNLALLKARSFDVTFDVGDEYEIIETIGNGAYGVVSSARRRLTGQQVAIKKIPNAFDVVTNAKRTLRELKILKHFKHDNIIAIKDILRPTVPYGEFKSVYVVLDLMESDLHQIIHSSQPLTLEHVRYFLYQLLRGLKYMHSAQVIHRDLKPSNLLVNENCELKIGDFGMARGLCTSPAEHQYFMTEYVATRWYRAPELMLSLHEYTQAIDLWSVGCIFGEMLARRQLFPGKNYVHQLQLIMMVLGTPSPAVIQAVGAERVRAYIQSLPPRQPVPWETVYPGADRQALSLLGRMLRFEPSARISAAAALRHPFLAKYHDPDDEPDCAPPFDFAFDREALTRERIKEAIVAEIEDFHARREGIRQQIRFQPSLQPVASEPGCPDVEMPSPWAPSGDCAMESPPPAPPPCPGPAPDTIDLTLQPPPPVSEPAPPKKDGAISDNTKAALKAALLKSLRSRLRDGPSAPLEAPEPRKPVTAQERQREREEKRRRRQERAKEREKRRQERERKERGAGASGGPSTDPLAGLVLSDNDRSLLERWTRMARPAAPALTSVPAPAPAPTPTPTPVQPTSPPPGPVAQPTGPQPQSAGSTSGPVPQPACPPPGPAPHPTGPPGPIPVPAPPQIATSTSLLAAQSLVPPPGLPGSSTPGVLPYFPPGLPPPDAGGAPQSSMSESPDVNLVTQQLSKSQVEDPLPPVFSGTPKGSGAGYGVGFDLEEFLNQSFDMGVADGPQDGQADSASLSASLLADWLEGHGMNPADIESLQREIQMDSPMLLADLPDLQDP

Q: Which results are given for `C[C@@H]1C[C@H]2[C@@H]3CCC4=CC(=O)C=C[C@]4(C)[C@@]3(Cl)[C@@H](O)C[C@]2(C)[C@@]1(OC(=O)c1ccco1)C(=O)CCl`?
A: survival [1]: 4.67 (inactive); AC50 [2]: 29.5 µM (active); AC50 [3]: 20.9 µM (active); outcome [4]: inactive

Q: Which outcome [5] does the source give for `O=C(O)c1cccc(-c2noc(-c3ccccc3F)n2)c1` here?
A: inactive

Q: And the outcome [3]?
A: inactive

Q: And the outcome [4]?
A: inactive

Q: Which outcome [5] does the source give for `COc1nc(N)nc2c1ncn2[C@@H]1O[C@H](CO)[C@@H](O)[C@@H]1O` here?
A: inactive

Q: What about the outcome [3] of the same molecule?
A: inactive

Q: For `CCCS(=O)c1ccc2nc(NC(=O)OC)[nH]c2c1` (centres undefined), which AC50 [2] is on record?
A: 23.5 µM (active)

Q: And the outcome [6]?
A: inactive

Q: And the outcome [4]?
A: inactive

Q: Which outcome [5] does the source give for `NC(=O)Cc1cccc(C(=O)c2ccccc2)c1N` here?
A: inactive

Q: What about the outcome [3] of the same molecule?
A: inactive

Q: Which outcome [5] does the source give for `O=c1[nH]c(=O)n([C@H]2C[C@H](O)[C@@H](CO)O2)cc1C(F)(F)F` here?
A: inactive

Q: And the outcome [7]?
A: inactive

Q: And the outcome [2]?
A: inactive

Q: What about the outcome [3] of the same molecule?
A: inactive

Q: What about the outcome [6] of the same molecule?
A: inactive

Q: And the outcome [4]?
A: inactive

Q: And the luciferase signal [8]?
A: 36 AU (inactive)

Q: And the inhibition ([9]; at 0.5 µM, stronger effect = higher value)?
A: 36.4% (inactive)

Q: What about the inhibition ([9]; measured here: combination with BGB IC20, at 0.005 µM) of the same molecule?
A: -2.27%

Q: What about the inhibition ([9]; measured here: combination with BGB IC40, at 0.005 µM) of the same molecule?
A: -21%

Q: What about the inhibition [9, 19] of the same molecule?
A: -26.7%

Q: What about the inhibition ([9]; measured here: combination with cisplatin, at 0.5 µM, stronger effect = higher value) of the same molecule?
A: 71.9%

Q: And the inhibition ([9]; measured here: combination with cisplatin, at 5 µM, stronger effect = higher value)?
A: -10%

Q: What about the inhibition ([10]; BGB combo, at 5 µM) of the same molecule?
A: 76.1%

Q: What about the inhibition ([10]; at 0.5 µM) of the same molecule?
A: -26.4% (inactive)

Q: What about the inhibition ([10]; cisplatin combo, at 5 µM) of the same molecule?
A: 74.4%

Q: And the inhibition [10, 20]?
A: -34.8%

Q: What about the inhibition [10, 21] of the same molecule?
A: -33.1%

Q: What about the inhibition ([10]; single agent, at 5 µM) of the same molecule?
A: 78.3%

Q: What about the inhibition ([11]; at 0.5 µM) of the same molecule?
A: -42% (inactive)

Q: And the inhibition [11, 19]?
A: -48.3%

Q: What about the inhibition [11, 22] of the same molecule?
A: -37.1%

Q: What about the inhibition ([11]; measured here: combination with cisplatin, at 5 µM) of the same molecule?
A: -50.8%

Q: And the inhibition ([12]; at 0.5 µM)?
A: -26.4% (inactive)

Q: What about the inhibition ([12]; measured here: with BGB IC20, at 0.5 µM) of the same molecule?
A: -56.9%

Q: What about the inhibition ([12]; measured here: with BGB IC20, at 5 µM) of the same molecule?
A: -39.6%

Q: What about the inhibition ([12]; measured here: with cisplatin IC20, at 0.5 µM) of the same molecule?
A: -12.8%

Q: And the inhibition ([12]; measured here: with cisplatin IC20, at 5 µM)?
A: 1.86%

Q: What about the inhibition ([12]; single agent, at 5 µM) of the same molecule?
A: 7.02%

Q: And the inhibition ([13]; at 0.5 µM)?
A: -101% (inactive)

Q: What about the inhibition ([13]; measured here: combination with BGB at IC20, at 0.5 µM) of the same molecule?
A: -90.6%

Q: What about the inhibition ([13]; measured here: combination with cisplatin at IC20, at 0.5 µM) of the same molecule?
A: -100%

Q: And the inhibition ([14]; at 0.5 µM)?
A: 46.7% (inactive)

Q: And the inhibition ([14]; measured here: combo with BGB at IC20, at 0.5 µM)?
A: 44.2%

Q: What about the inhibition ([14]; measured here: combo with cisplatin at IC20, at 0.5 µM) of the same molecule?
A: 72.4%

Q: What about the inhibition ([15]; at 0.5 µM) of the same molecule?
A: -22.5% (inactive)

Q: And the inhibition ([15]; measured here: BGB combination, at 0.5 µM)?
A: -18.8%

Q: What about the inhibition ([15]; measured here: BGB combination, at 5 µM) of the same molecule?
A: 1.19%

Q: And the inhibition ([15]; measured here: cisplatin combination, at 0.5 µM)?
A: -44.6%

Q: What about the inhibition ([15]; measured here: cisplatin combination, at 5 µM) of the same molecule?
A: 12.8%

Q: What about the inhibition ([16]; at 0.5 µM) of the same molecule?
A: -27.4% (inactive)

Q: What about the inhibition ([16]; cisplatin combination, at 0.5 µM) of the same molecule?
A: -13.4%

Q: And the inhibition ([16]; cisplatin combination, at 5 µM)?
A: -12.4%

Q: What about the inhibition ([16]; measured here: BGB IC40 combination 0.05 uM, at 0.05 µM) of the same molecule?
A: -6.58%

Q: What about the inhibition ([16]; single agent, at 5 µM) of the same molecule?
A: -41.3%

Q: What about the inhibition ([17]; at 0.5 µM) of the same molecule?
A: -14.2% (inactive)

Q: What about the inhibition ([17]; cisplatin combo, at 5 µM) of the same molecule?
A: -41.9%

Q: What about the inhibition ([17]; measured here: BGB IC40 combination, at 0.05 µM) of the same molecule?
A: -13.9%

Q: What about the inhibition [17, 22] of the same molecule?
A: -28.5%

Q: What about the inhibition ([17]; single agent, at 5 µM) of the same molecule?
A: -39.2%

Q: And the inhibition ([18]; at 0.5 µM)?
A: -43.3% (inactive)

Q: What about the inhibition [18, 20] of the same molecule?
A: -61.7%

Q: And the inhibition [18, 21]?
A: -37.1%

Q: And the inhibition ([18]; single agent, at 0.05 µM)?
A: -89%

Q: And the inhibition ([18]; single agent, at 5 µM)?
A: 33.7%
